Experimental data reported in the supplement of paper PMC12494721.
Structures can show the parent of a compound that is named as a salt.

Tests used:
Settings in all cases: incubation time: 27 h, anaerobic, 37 °C;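 for the amine columns active = adjusted P below 0.05 in both replicates with a change the same way and a mean fold change under 0.8 or over 1.25; inactive = the rest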
[1] = tested on: Clostridium sporogenes DSM 1664; assay: growth (OD595) fold change vs plate DMSO controls (fold change (ratio)); higher = more growth
In short: (§1)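 Growth is calculated as fold change against the median of the DMSO control wells on each plate. Readings at 595 nm from anaerobic mGAM cultures (96-well, 27 h, 37 °C) were blank-subtracted, background-corrected with 20 µM compound solutions in water, and converted to OD by a calibration factor of 5. Fold changes above 1.5 were recorded as NA, and results are means of 2 biological replicates.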

[2] = tested on: Escherichia coli IAI1; assay: as above
In short: as §1

[3] = tested on: Klebsiella aerogenes DSM 30053; assay: as above
In short: as §1

[4] = tested on: Ruminococcus gnavus DSM 108212; assay: as above
In short: as §1

[5] = tested on: Klebsiella aerogenes DSM 30053; assay: fold change of Histamine concentration vs plate DMSO controls (fold change (ratio)); higher = more amine produced, active = hit call of the paper (significant change in both replicates, either direction)
In short: (§2)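 Using LC–triple-quadrupole MS with dynamic MRM, amines were quantified against external calibration curves and corrected for drift within each batch. Samples were whole anaerobic mGAM cultures of four gut strains, grown 27 h at 37 °C from OD 0.1 before 1:1 dilution, extracted with cold acetonitrile/methanol containing 0.1% formic acid and centrifuged. Compounds were present at 20 µM final (sweeteners at 50 µM final). The numbers are fold changes versus plate DMSO controls, each the mean of 2 biological replicates.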

[6] = tested on: Clostridium sporogenes DSM 1664; assay: fold change of Tryptamine concentration vs plate DMSO controls (fold change (ratio)); higher = more amine produced, active = hit call of the paper (significant change in both replicates, either direction)
In short: as §2

[7] = tested on: Ruminococcus gnavus DSM 108212; assay: as above
In short: as §2

[8] = tested on: Escherichia coli IAI1; assay: fold change of Putrescine concentration vs plate DMSO controls (fold change (ratio)); higher = more amine produced, active = hit call of the paper (significant change in both replicates, either direction)
In short: as §2

[9] = tested on: Klebsiella aerogenes DSM 30053; assay: as above
In short: as §2

[10] = tested on: Escherichia coli IAI1; assay: fold change of Cadaverine concentration vs plate DMSO controls (fold change (ratio)); higher = more amine produced, active = hit call of the paper (significant change in both replicates, either direction)
In short: as §2

[11] = tested on: Klebsiella aerogenes DSM 30053; assay: as above
In short: as §2

[12] = tested on: Ruminococcus gnavus DSM 108212; assay: fold change of 2-Phenylethylamine concentration vs plate DMSO controls (fold change (ratio)); higher = more amine produced, active = hit call of the paper (significant change in both replicates, either direction)
In short: as §2

SMILES | growth [1] | growth [2] | growth [3] | growth [4] | fold change of Histamine concentration [5] | fold change of Tryptamine concentration [6] | fold change of Tryptamine concentration [7] | fold change of Putrescine concentration [8] | fold change of Putrescine concentration [9] | fold change of Cadaverine concentration [10] | fold change of Cadaverine concentration [11] | fold change of 2-Phenylethylamine concentration [12]
Nc1cccc2c1C(=O)N(C1CCC(=O)NC1=O)C2=O (stereo not drawn) [Pomalidomide] (20 µM) | 1.09 | 1.02 | 1.02 | 1.04 | 1.13 (inactive) | 1.12 (inactive) | 1.03 (inactive) | 0.938 (inactive) | 1.04 (inactive) | 0.954 (inactive) | 1.03 (inactive) | 1.07 (inactive)
CN(C/C=C/C#CC(C)(C)C)Cc1cccc2ccccc12 [Terbinafine] (20 µM) | 1.03 | 1.2 | 0.972 | 0.896 | 1.07 (inactive) | 1.01 (inactive) | 0.97 (inactive) | 1.21 (inactive) | 1.01 (inactive) | 0.987 (inactive) | 0.989 (inactive) | 1.02 (inactive)
NC(=O)N1c2ccccc2C=Cc2ccccc21 [Carbamazepine] (20 µM) | 0.968 | 1.08 | 1.01 | 1.17 | 1.03 (inactive) | 0.973 (inactive) | 1.02 (inactive) | 1.03 (inactive) | 1 (inactive) | 1.04 (inactive) | 1.01 (inactive) | 0.987 (inactive)
COc1ccc2c(c1)N(C[C@H](C)CN(C)C)c1ccccc1S2 [Methotrimeprazine maleate salt] (20 µM) | 1.03 | 1.12 | 1 | 1.05 | 1.01 (inactive) | 1.07 (inactive) | 1.02 (inactive) | 1.19 (inactive) | 1.01 (inactive) | 0.995 (inactive) | 1.02 (inactive) | 1.11 (inactive)
COc1ccccc1OCC(O)CN1CCN(CC(=O)Nc2c(C)cccc2C)CC1 (stereo not drawn) [Ranolazine] (20 µM) | 1.13 | 1.01 | 1.13 | 0.994 | 0.957 (inactive) | 1.03 (inactive) | 1.03 (inactive) | 0.997 (inactive) | 1.01 (inactive) | 1.01 (inactive) | 1.01 (inactive) | 1.06 (inactive)
N#Cc1ccc(C(c2ccc(C#N)cc2)n2cncn2)cc1 [Letrozole] (20 µM) | 1.05 | 1.02 | 0.996 | 1.12 | 1.07 (inactive) | 0.988 (inactive) | 1.01 (inactive) | 1.03 (inactive) | 1.01 (inactive) | 0.964 (inactive) | 0.992 (inactive) | 1.02 (inactive)
CC(=O)OCC(=O)[C@@]12N=C(C)O[C@@H]1C[C@H]1[C@@H]3CCC4=CC(=O)C=C[C@]4(C)[C@H]3[C@@H](O)C[C@@]12C [Deflazacort] (20 µM) | 0.981 | 0.976 | 0.986 | 0.905 | 1 (inactive) | 1.02 (inactive) | 1.07 (inactive) | 1.03 (inactive) | 1 (inactive) | 0.993 (inactive) | 0.991 (inactive) | 1.1 (inactive)
CC(=O)N(CC(O)CO)c1c(I)c(C(=O)NCC(O)CO)c(I)c(C(=O)NCC(O)CO)c1I (stereo not drawn) [Iohexol] (20 µM) | 1 | 1.02 | 1.04 | 0.911 | 0.958 (inactive) | 0.975 (inactive) | 1.01 (inactive) | 1.02 (inactive) | 0.997 (inactive) | 0.992 (inactive) | 1 (inactive) | 1.01 (inactive)
C[n+]1ccccc1/C=N/O [Pralidoxime chloride] (20 µM) | 1.19 | 0.995 | 1.01 | 1.05 | 1.13 (inactive) | 1.02 (inactive) | 1.01 (inactive) | 0.968 (inactive) | 1.04 (inactive) | 1.02 (inactive) | 0.991 (inactive) | 1.01 (inactive)
NS(=O)(=O)c1cc2c(cc1Cl)NC(C(Cl)Cl)NS2(=O)=O (stereo not drawn) [Trichlormethiazide] (20 µM) | 1.14 | 1.08 | 1.01 | 1.07 | 1.05 (inactive) | 1.05 (inactive) | 1.03 (inactive) | 1.11 (inactive) | 1.02 (inactive) | 1.03 (inactive) | 0.984 (inactive) | 1.01 (inactive)
COc1ccc2c(c1)c(CC(=O)OC/C=C(\C)CC/C=C(\C)CCC=C(C)C)c(C)n2C(=O)c1ccc(Cl)cc1 [Indometacin farnesil] (20 µM) | 1.02 | 1.04 | 1.06 | 1.16 | 0.986 (inactive) | 0.94 (inactive) | 1.03 (inactive) | 1.03 (inactive) | 1.01 (inactive) | 1.04 (inactive) | 0.984 (inactive) | 1.06 (inactive)
CC(C(=O)O)c1cccc(Oc2ccccc2)c1 (stereo not drawn) [Fenoprofen calcium salt dihydrate] (20 µM) | 0.882 | 0.997 | 1.04 | 1.21 | 0.981 (inactive) | 0.945 (inactive) | 0.951 (inactive) | 0.976 (inactive) | 0.983 (inactive) | 1.03 (inactive) | 1 (inactive) | 0.937 (inactive)
CC(C)(Oc1ccc(CCNC(=O)c2ccc(Cl)cc2)cc1)C(=O)O [Bezafibrate] (20 µM) | 1.06 | 1.01 | 0.993 | 0.854 | 0.964 (inactive) | 0.996 (inactive) | 1.01 (inactive) | 0.997 (inactive) | 0.991 (inactive) | 0.983 (inactive) | 0.992 (inactive) | 1.01 (inactive)
CC(C)(C)NC(=O)[C@H]1CC[C@H]2[C@@H]3CC[C@H]4NC(=O)C=C[C@]4(C)[C@H]3CC[C@]12C [Finasteride] (20 µM) | 1.18 | 0.998 | 1.05 | 1.24 | 0.977 (inactive) | 0.973 (inactive) | 1.06 (inactive) | 0.983 (inactive) | 0.982 (inactive) | 0.913 (inactive) | 1.01 (inactive) | 1.12 (inactive)
OCC(CO)N[C@H]1C[C@](O)(CO)[C@@H](O)[C@H](O)[C@H]1O [Voglibose] (20 µM) | 1.03 | 1.05 | 1.03 | 1.17 | 1.02 (inactive) | 1.06 (inactive) | 1.06 (inactive) | 0.984 (inactive) | 0.99 (inactive) | 0.917 (inactive) | 1.01 (inactive) | 1.09 (inactive)
CCN[C@@H]1C[C@H](N)[C@@H](O[C@H]2OC(CN)=CC[C@H]2N)[C@H](O)[C@H]1O[C@H]1OC[C@](C)(O)[C@H](NC)[C@H]1O [Netilmicin sulfate] (20 µM) | 0.949 | 0.93 | 0.898 | 0.912 | 0.845 (inactive) | 1.02 (inactive) | 0.901 (inactive) | 0.947 (inactive) | 0.995 (inactive) | 0.982 (inactive) | 0.993 (inactive) | 0.948 (inactive)
CC#C[C@]1(O)CC[C@H]2[C@@H]3CCC4=CC(=O)CCC4=C3[C@@H](c3ccc(N(C)C)cc3)C[C@@]21C [Mifepristone] (20 µM) | 1.19 | 0.971 | 0.986 | 1.09 | 1.02 (inactive) | 0.911 (inactive) | 0.975 (inactive) | 1.01 (inactive) | 1.02 (inactive) | 1.01 (inactive) | 0.998 (inactive) | 0.902 (inactive)
NC(=O)Cc1cccc(C(=O)c2ccccc2)c1N [Nepafenac] (20 µM) | 1.01 | 1.03 | 1.06 | 1.09 | 0.929 (inactive) | 1.04 (inactive) | 1.06 (inactive) | 0.989 (inactive) | 0.993 (inactive) | 0.962 (inactive) | 1.04 (inactive) | 1.11 (inactive)
COc1ccc2[nH]c([S+]([O-])Cc3ncc(C)c(OC)c3C)nc2c1 (stereo not drawn) [Omeprazole] (20 µM) | 1.05 | 0.96 | 1.01 | 1.2 | 0.936 (inactive) | 1.02 (inactive) | 1.01 (inactive) | 0.97 (inactive) | 1.01 (inactive) | 1 (inactive) | 1 (inactive) | 1.02 (inactive)
O=C(O)Cc1ccc(-c2ccccc2)cc1 [Felbinac] (20 µM) | 1 | 1.01 | 1.08 | 1.01 | 0.921 (inactive) | 0.994 (inactive) | 1.01 (inactive) | 1.03 (inactive) | 0.976 (inactive) | 0.989 (inactive) | 0.998 (inactive) | 1.01 (inactive)
CCCC(=O)Nc1ccc(OCC(O)CNC(C)C)c(C(C)=O)c1 (stereo not drawn) [Acebutolol hydrochloride] (20 µM) | 0.937 | 0.989 | 0.971 | 0.781 | 1.06 (inactive) | 1.03 (inactive) | 1.03 (inactive) | 0.996 (inactive) | 1.01 (inactive) | 0.958 (inactive) | 0.99 (inactive) | 0.985 (inactive)
CC(C)c1ccc2oc3nc(N)c(C(=O)O)cc3c(=O)c2c1 [Amlexanox] (20 µM) | 0.911 | 1.2 | 1.05 | 0.857 | 0.877 (inactive) | 1.07 (inactive) | 1.03 (inactive) | 1.1 (inactive) | 0.984 (inactive) | 0.957 (inactive) | 1.03 (inactive) | 1.02 (inactive)
N[C@@H](Cc1cc(I)c(Oc2ccc(O)c(I)c2)c(I)c1)C(=O)O [Liothyronine] (20 µM) | 0.986 | 0.992 | 1.03 | 1.09 | 0.981 (inactive) | 0.991 (inactive) | 0.88 (inactive) | 0.906 (inactive) | 0.99 (inactive) | 1.02 (inactive) | 0.993 (inactive) | 0.88 (inactive)
CC(=O)Oc1ccc(C(c2ccc(OC(C)=O)cc2)c2ccccn2)cc1 [Bisacodyl] (20 µM) | 0.976 | 0.978 | 0.993 | 0.731 | 1.06 (inactive) | 0.942 (inactive) | 0.988 (inactive) | 0.967 (inactive) | 1.02 (inactive) | 1 (inactive) | 0.998 (inactive) | 0.954 (inactive)
